IMPase inh: IMPase inhibition in cells; P97697; CHO-M1 cells, IP1 accumulation, HTRF TR-FRET ratio; inhibition (IP1 accumulation), % at 46.1 µM; 120,000 tested, under 10 active; AID 901; active means well fitted curve in the direction sought with a large enough effect in the signal ratio, not every such curve was filed as active; inconclusive means small, poorly fitted or top-dose-only effect, or a change in a side signal; inactive means no such curve, though single readings can be large or run the other way; the % refers to the signal ratio;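 further: cells stimulated with carbachol in lithium chloride buffer; plate controls were DMSO basal wells for no effect and reference inhibitor wells for full effect; higher means more IMPase inhibition seen as more IP1 and lower FRET ratio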
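Measured: the HTRF emission ratio (665/620 nm) plus the 620 nm donor channel, each fitted to the Hill equation to give AC50. Cells were CHO-M1 given compounds up to 46 uM and a 30 min carbachol stimulation at 37C.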
ALDH1A1 block: inhibitors of human aldehyde dehydrogenase 1A1; actives 7.3% (n = 220,000); Purified ALDH1A1, NADH fluorescence, propionaldehyde substrate; Potency, µM (titrated, usually from 75.3 µM), without a hit: top-dose activity, negative = inhibition, actives largely listed as inhibitors;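 further: potency means the concentration at half of the fitted maximal effect; plate controls were no enzyme wells and a reference inhibitor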
PNC inhibitor: perinucleolar compartment assembly inhibition. activity change (PNC), negative = inhibition, % at 10 µM. PC3M PTB-GFP, PNC prevalence imaging, 16 h; hits give low values. actives 3.1% (n = 140,000);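 active means readout at or below -70, meaning at least 70% loss of cells showing the perinucleolar compartment, a nuclear body marking cancer cells; inconclusive means readout between -30 and a set limit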;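 further: plate controls were DMSO wells for no effect and camptothecin positive control wells for full effect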
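Read-out is percentage of cells bearing a perinucleolar compartment, from automated 20x imaging of fixed, Hoechst-stained PC3M PTB-GFP cells. Cells were seeded 4 h, then exposed 16 h to compound (23 nl of library stock) in duplicate plates.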
ALOX12 inhib: 12-hLO (ALOX12) enzyme inhibition; actives 0.12% (n = 150,000); P18054; Potency, µM (doses to about 57.1 µM), inactives show at the top dose activity change, negative = inhibition, usual class: inhibitors; purified 12-hLO, xylenol orange hydroperoxide absorbance; active means well fitted curve in the direction sought with a large enough effect; inconclusive means small, poorly fitted or top-dose-only effect, or another doubt; inactive means no such curve, though single readings can be large; an effect the other way counts as inactive or inconclusive; further: potency means the concentration at half of the fitted maximal effect; nearly all actives have a fitted effect of over 55% in size
Target sequence (P18054 whole entry, looked up): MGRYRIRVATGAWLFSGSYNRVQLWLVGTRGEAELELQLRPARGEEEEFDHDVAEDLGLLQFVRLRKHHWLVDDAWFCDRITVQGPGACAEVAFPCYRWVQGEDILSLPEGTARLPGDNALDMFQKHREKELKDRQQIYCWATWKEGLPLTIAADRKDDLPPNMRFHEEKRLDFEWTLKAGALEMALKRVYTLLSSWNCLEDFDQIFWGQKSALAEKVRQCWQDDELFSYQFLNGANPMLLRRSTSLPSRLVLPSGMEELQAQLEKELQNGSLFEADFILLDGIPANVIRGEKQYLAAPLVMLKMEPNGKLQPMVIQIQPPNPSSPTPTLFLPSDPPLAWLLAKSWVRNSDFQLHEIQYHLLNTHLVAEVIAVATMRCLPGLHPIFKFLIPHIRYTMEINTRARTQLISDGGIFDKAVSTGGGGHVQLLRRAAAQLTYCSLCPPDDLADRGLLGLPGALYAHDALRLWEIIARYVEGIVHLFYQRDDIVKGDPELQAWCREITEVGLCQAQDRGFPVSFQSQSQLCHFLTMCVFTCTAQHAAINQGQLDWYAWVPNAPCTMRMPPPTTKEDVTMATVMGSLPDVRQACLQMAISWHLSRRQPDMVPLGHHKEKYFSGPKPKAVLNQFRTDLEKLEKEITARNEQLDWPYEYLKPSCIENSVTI
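Xylenol orange chromogenic assay: hydroperoxide from 12hLO oxidises Fe(II), giving red-shifted Fe(III)-XO absorbance. Conditions: 150 nM enzyme, 40 uM arachidonic acid, 25 mM Hepes pH 7.0, 0.01% Triton X-100, 30 min, room temperature.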
IMPase Li cell: cell-permeable IMPase inhibitors with lithium potentiation; actives 0.35% (n = 210,000); AID 1457; CHO-M1 cells, IP1 TR-FRET (IP-One), carbachol + lithium; Potency, µM (highest dose often 59.4 µM), for inactives: top-dose activity, negative = IMPase inhibition, actives largely listed as inhibitors; active means well fitted curve in the direction sought with a large enough effect; inconclusive means small, poorly fitted or top-dose-only effect, or another doubt; inactive means no such curve, though single readings can be large; an effect the other way counts as inactive or inconclusive;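 further: IP1 builds up when IMPase is blocked and the TR-FRET signal falls; potency means the concentration at half of the fitted maximal effect; plate controls were basal vehicle for no effect and high inhibitor control for full effect; nearly all actives have a fitted effect of over 50% in size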
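Test compounds were applied to CHO-M1 cells previously cultured for 16–30 h at 2000 per well. A small lithium amount accompanied them; after 30 min at 37C, IP1 was quantified by TR-FRET.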
HPGD inh: blocks human HPGD enzyme activity | purified HPGD, NADH fluorescence kinetic, PGE2 substrate | Potency, µM, inactives show at the top dose activity change, negative = inhibition, hits mostly inhibitors | actives 4.3% (n = 150,000); further: potency means the concentration at half of the fitted maximal effect
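20 nM HPGD preincubated 15 min at room temperature with compound in 50 mM Tris-HCl pH 8, 0.01% Tween 20. Started with 1 mM NAD+ and 30 uM prostaglandin E2; NADH fluorescence (360/450 nm) read 5 times over 30-s intervals, last minus first.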
* hit, by the source's call; u = inconclusive; x = no result given; [ ] = another dose, or the depositor's remark. Most compounds without a hit are left out; they make up all but 11% or so of the library. Unless noted, the call rests on the fitted dose curve; in most records, active means well fitted inhibition curve with a large enough effect (not every such curve was filed as active); inconclusive means small, poorly fitted or top-dose-only effect, or another doubt; inactive means no such curve, though single readings can be large or run the other way. Unless noted, on the % scale 0 is the no-effect control and ±100 the full control effect.

SMILES	IMPase inh	ALDH1A1 block	PNC inhibitor	ALOX12 inhib	IMPase Li cell	HPGD inh
Cc1cc(Cl)nc(NC(=O)CSc2ccc(Cl)cc2)n1	x	-5%[13.5 µM]	x	1%[11.4 µM]	-10%	0%
Cc1nc2cnc(Oc3ccccc3)nc2n(C)c1=O	x	u	x	x	0%	x
COCCNC(=S)NCc1ccc2[nH]c3c(c2c1)CCCC3	x	u	x	x	11%	x
O=C(NNC1CC(=O)N(c2cccc(Cl)c2)C1=O)c1cccs1 (stereo not drawn)	x	u	18	-5%	0%	-6%
Cc1ccc(CNC(=O)C2CCN(S(=O)(=O)c3cccs3)CC2)o1	-7	14µM*	u	-5%	2%	-25%
CCOC(=O)c1c(NC(=O)CC)sc(C(=O)N2CCCCC2)c1C	7	u	61	0%	19%[38.3 µM]	28µM*
COc1ccc(Cl)cc1NC(=O)CN(c1cccc(C)c1C)S(=O)(=O)c1ccccc1	11	x	x	x	x	x
Cc1ccc(NC(=S)NCCC2=CCCCC2)cc1	x	-7%	x	x	12%	x
COC(=O)c1c(NC(=O)c2nn(C)cc2Cl)sc2c1CCCC2	-2[0.0738 µM]	u	-92*	2%	12%	u
C=C1C[C@@]23CC4C5[C@@]6(C)C[C@H](O)C[C@@]57C2[C@H](O)[C@@H]1[C@H](O)[C@H]3[C@H]7N4C6	x	9%	x	x	6%	2%
Cc1cccc(-n2c(-c3ccoc3C)n[nH]c2=S)c1	x	-3%	20	-5%	-22%	25µM*
CSc1ccccc1C(=O)Nc1ccccc1C(=O)NC(C)C	x	u	x	x	1%	x
COC(=O)C1=C(C(=O)OC)[C@@H]2N(Cc3ccccc3)c3ccccc3[C@@]23C[C@@H](C(=O)OC)N(S(=O)(=O)c2cccs2)C3=N1	x	-14%[13.5 µM]	x	2%[11.4 µM]	2%	-12%
CC(=O)NS(=O)(=O)c1ccc(NC(=O)c2ccc3c(c2)C(=O)N(CCC(C)C)C3=O)cc1	x	u	23	-3%	-4%	28µM*
COc1ccc2nc(SCC(=O)N3CCCCCC3)c(C#N)cc2c1	3	13µM*	-13	-12%	-7%[38.3 µM]	u
Cc1n[nH]c(=S)n1/N=C/c1ccc(OCc2ccc(Cl)cc2)cc1	7	0%	17	u	9%[38.3 µM]	7.9µM*
CC(C)CO/N=C1/C[C@@H](O)[C@@H](O)[C@@H]2[C@@H]3C(=O)N(C(C)(C)C)C(=O)[C@H]3CC[C@@H]12	x	-6%[13.5 µM]	x	x	x	x
COC(=O)c1ccc(C(NC(=O)OCc2ccccc2)/C(F)=C/[C@@H](C)C(=O)NCc2nc3ccccc3s2)cc1 (stereo partly drawn)	x	5%	x	2%	5%	-13%
C[C@H]1Cc2c(-c3ccccc3)nc3c(c2CO1)CN(C(=O)NCCc1c[nH]c2ccccc12)CC3	x	11%[13.5 µM]	x	4%[11.4 µM]	8%	0%
CCCC(=O)Nc1ncnc2c1ncn2C1OC2COP(=O)(O)OC2C1OC(=O)CCC (stereo not drawn)	x	5%	x	0%	3%	-18%
CCOc1ccc2nc(SCC(=O)N3CCN(C(=O)c4ccco4)CC3)sc2c1	-1	u	-13	5%	25%[38.3 µM]	-24%
CS(=O)(=O)Nc1ccccc1C(=O)NCc1ccco1	-5	u	35	2%	14%[38.3 µM]	u
Cc1nc(-c2ccc(NS(C)(=O)=O)cc2)cs1	-4	12%	-80*	-1%	-3%[38.3 µM]	16µM*
C=C(C)C(=O)Nc1nnc(-c2ccccc2C)s1	x	7.9µM*	x	x	22%	x
Cc1nc2cnc(OCc3ccccc3)nc2n(C)c1=O	x	-12%	x	x	-4%	x
SMILES	IMPase inh	ALDH1A1 block	PNC inhibitor	ALOX12 inhib	IMPase Li cell	HPGD inh
CNc1cc(-c2ccccc2C(F)(F)F)ncn1	x	3%	x	x	-3%	x
O=C(N/N=C/c1ccc[nH]1)c1ccc(COc2cccc3cccnc23)cc1	x	-15%	x	x	-6%	x
CC1(CCc2ccccc2)NC(=S)N(c2ccccc2)N1 (stereo not drawn)	x	14%	-124*	u	5%	40µM*
CC1(C)Cc2c(sc3[nH]c(=S)[nH]c(=O)c23)CO1	x	7.9µM*	x	x	1%	x
Cc1ccc([C@@H](O)c2cnc(C)n2Cc2ccccc2)cc1	x	10%[13.5 µM]	x	3%[11.4 µM]	-1%	-6%
COc1cccc(C2c3[nH]c4ccccc4c3CCN2C(=O)Cn2cncn2)c1OC (stereo not drawn)	x	9.5µM*	x	x	27%	x
Cc1cccn2c(=O)c(/C=C(\C#N)C(=O)NC3CCS(=O)(=O)C3)c(N3CCC(C(N)=O)CC3)nc12 (stereo not drawn)	-16	5%	-25	0%	-5%	u
CCOC(=O)c1c(NC(=O)CCC(=O)N2CCOCC2)sc2c1CC(C)(C)OC2	5	u	u	-1%	-9%[38.3 µM]	-8%
Cc1ccc(C(=O)OCC(=O)NC(=O)c2cccn2C)cc1	-6	-8%	-81*	-1%	-17%[38.3 µM]	-10%
CC(C)(C)Cc1nnc(NS(=O)(=O)Cc2ccccc2)s1	-3	25µM*	43	3%	-16%[38.3 µM]	-19%
Cc1ccc(NC(=O)c2ccc(Cl)cc2Cl)c(C(=O)c2ccccc2)c1	0	x	x	x	x	x
COC(=O)C[C@H]1c2ccccc2C2=C(C[C@@H](C)[C@H]3C(=O)NC(=O)[C@@H]23)N1C(=O)OC	x	-2%[13.5 µM]	x	-4%[11.4 µM]	3%	-13%
O=C(NCCN1CCc2ccccc2C1)C1CC(=O)N(C2CCCC2)C1 (stereo not drawn)	6	35µM*	0	0%	18%[38.3 µM]	u
Cc1cccc(CCNC(=O)C2CCC(CNc3c(N4CCCC4)c(=O)c3=O)CC2)c1 (stereo not drawn)	-2	u	u	-3%	2%[38.3 µM]	13µM*
Cc1nn(-c2ccccc2)c(N)c1N=Nc1ccc(Cl)cc1	15	-1%	-93*	u	15%	-19%
CC(C)N(CC(=O)Nc1ccc(Cl)cc1C(F)(F)F)C(=O)CCl	x	1.8µM*	x	x	5%	x
Cc1ccc(O)c(-c2cc(-c3cccc(F)c3)n[nH]2)c1	-1	-5%	-17	-25%	24%[38.3 µM]	16µM*
Cc1cc(N2C(=O)C(O)=C(C(=O)c3ccco3)C2c2ccc(O)cc2)no1 (stereo not drawn)	-18	-1%	-15	3%	u	-11%
Cc1ccccc1/C(N)=N/OC(=O)N1c2ccccc2Sc2ccccc21	0	0%	-8	u	2%[38.3 µM]	18µM*
CCO[C@H]1O[C@@H]([C@H](COCc2ccccc2)OCc2ccccc2)[C@@H](OCc2ccccc2)[C@H]1O	16[20.6 µM]	-4%[20.9 µM]	x	3%[25.6 µM]	-3%	0%
Cc1ccc(S(=O)(=O)c2nc(-c3cccc(Br)c3)oc2N2CCCCCC2)cc1	4	x	x	x	x	x
O=C(O)CCCCCN1C(=O)/C(=C\c2ccncc2)SC1=S	x	-3%	-90*	4%	8%	-22%
Cc1ccc(S(=O)(=O)NCCC(=O)Nc2nnc(C3CC3)s2)cc1C	-8	18µM*	u	1%	17%[38.3 µM]	-9%
Fc1ccccc1N1CCN(C(c2cccs2)c2nnnn2CCc2ccccc2)CC1 (stereo not drawn)	7	u	11	-4%	-5%[38.3 µM]	-10%

Bioassay records as filed in PubChem BioAssay.
